{
  "source": "ChEMBL document CHEMBL3433997",
  "about": "“St. Jude Leishmania screening dataset” (2016)",
  "data": [
    {"target": "Hexose transporter 1 (Plasmodium falciparum) (UniProt O97467)", "experiment": "ST_JUDE_LEISH: Cytotoxicity at 2uM final concentration against transgenic Leishmania Mexicana promastigotes LmPfHT that are glucose transport deficient and complemented with the Plasmodium falciparum hexose transporter. Activity is measured by DNA content using SYBR green in vitro", "format": "functional", "units": {"inhibition": "%"}, "values": [
      {"smiles": "CC1CC1C(=O)NC1CCN(CC2(c3ccccc3)CCCCC2)CC1", "note": "(stereo not given)", "inhibition": 1.18},
      {"smiles": "O=C(CCn1c2ccccc2c2ccccc21)NN=Cc1ccco1", "inhibition": 5.11},
      {"smiles": "CCN1CCC(N(Cc2ccc(-c3ccc(Cl)cc3)cc2)C(=O)Cn2c(CCc3cccc(F)c3F)cc(=O)c3ccccc32)CC1", "inhibition": 5.52},
      {"smiles": "CCOc1cc(C(C)C)ccc1N1CCN(CCCCNC(=O)c2ccc(NC(=O)c3ccc(Cl)cc3)cc2)CC1", "inhibition": 2.39},
      {"smiles": "O=C(N[C@@H](CC1CCCCC1)C(=O)NCCN1CCOCC1)c1ccc(O)c(-c2ccc(Cl)c(Cl)c2)c1", "inhibition": 1.41},
      {"smiles": "CC(=O)Nc1ccc(CN(Cc2ccc(OC(C)(C)C)cc2)Cc2ccc3c(c2)OCCO3)cc1", "inhibition": 3.27},
      {"smiles": "COc1ccc2nccc(N3CCC(SCCNCc4ccc5c(n4)NC(=O)CO5)C3)c2n1", "note": "(stereo not given)", "inhibition": 2.93},
      {"smiles": "O=C(COc1cnc2ccccc2n1)Nc1ccccc1Sc1ccc(Cl)cc1", "inhibition": 3.31},
      {"smiles": "COc1ccc(CCNCCCCCCNCCc2ccccc2Cl)cc1OC", "inhibition": 0.29},
      {"smiles": "COc1ccc2nccc([C@@H](O)CN3CCC(NCc4cc5oc(=O)n(C)c5cc4F)CC3)c2c1", "inhibition": 0.07},
      {"smiles": "CCOc1cc(C(=O)Nc2cccnc2)cc(Br)c1OCCC(C)C", "inhibition": -2.07},
      {"smiles": "COC(=O)c1cccc(N2CCN(CCCNC(=O)/C(=C/C=C/c3cc4cc(Cl)c(Cl)cc4[nH]3)OC)CC2)c1", "inhibition": 0.95},
      {"smiles": "Cc1cc(-c2ccc(CN3Cc4ccccc4C3)cc2)ccc1S(=O)(=O)NCCN1CCCC1", "inhibition": 17.2},
      {"smiles": "COc1nc2c(CCN3CCC(NCc4ccc5c(c4)NC(=O)CO5)CC3)c(Cl)cnc2cc1F", "inhibition": 0.9},
      {"smiles": "O=C(Nc1cccc(F)c1)N[C@H]1CCN(CCCCCNC(=O)C2CC2c2ccc(Cl)c(Cl)c2)C1", "note": "(stereo not given in full)", "inhibition": 3.61},
      {"smiles": "Cc1noc(-c2ccc3c(c2)CCN(CCC2CCC(NC(=O)/C=C/c4ccc(F)cc4)CC2)CC3)n1", "note": "(stereo not given)", "inhibition": -1.07},
      {"smiles": "CCc1cn2c3c(cc(C(=O)N[C@@H](Cc4ccccc4)[C@H](O)CNC4CCCCC4)cc13)N(CC)S(=O)(=O)CC2", "inhibition": 0.33},
      {"smiles": "CC1CCCCC1N(C)C1CCN(CCCNC(=O)C=Cc2ccc(Cl)cc2Cl)CC1", "note": "(stereo not given)", "inhibition": -1.99},
      {"smiles": "CO/C(=C\\C=C\\c1cc2cc(Cl)c(Cl)cc2[nH]1)C(=O)NC1CCN(CCCc2ccccc2)CC1", "inhibition": 1.14},
      {"smiles": "Cc1ccc(C(=O)Nc2cccc(-c3ccc(N4CCN(C)CC4)nn3)c2)cc1[N+](=O)[O-]", "inhibition": -0.23},
      {"smiles": "O=C(Nc1nccs1)c1cn(-c2ccccc2)nc1-c1ccc(Cl)s1", "inhibition": 2.82},
      {"smiles": "Cc1cc(NCCC(=O)Nc2ccccc2)nc(NCc2ccccc2C)n1", "inhibition": 10.5},
      {"smiles": "Clc1ccc(OCc2ccccc2)c(-c2nc(-c3nc4ccc(Cl)cc4[nH]3)cs2)c1", "inhibition": 2.99},
      {"smiles": "COc1ccc2[nH]cc(C3CCN(CCC4CCN(C(=O)/C=C/c5ccc(Cl)c(Cl)c5)CC4)CC3)c2c1", "inhibition": 1.24},
      {"smiles": "CC1(C)NC(N)=NC(=N)N1OCCSc1ccc(Cl)c(Cl)c1", "inhibition": 7.48},
      {"smiles": "CS(=O)(=O)Nc1ccc2c(C3CCN(CCC4CCN(C(=O)/C=C/c5ccc(Cl)c(Cl)c5)CC4)CC3)c[nH]c2c1", "inhibition": 3.65},
      {"smiles": "O=C(Nc1ccc(C(F)(F)F)cc1)Nc1cccc([N+](=O)[O-])c1", "inhibition": 2.48},
      {"smiles": "Cc1cccn2c(=O)c3cc(C(=O)NC(C)c4ccccc4)c(=N)n(CCN4CCOCC4)c3nc12", "note": "(stereo not given)", "inhibition": 1.65},
      {"smiles": "CC(C)c1ccc(NC(=O)c2ccc(C(=O)NC3CCN(Cc4ccsc4)C3)cc2)cc1", "note": "(stereo not given)", "inhibition": 4.64},
      {"smiles": "CS(=O)(=O)c1ccc(-c2nc(NCC3CCCCC3)cc(C(F)(F)F)n2)cc1", "inhibition": 1.77},
      {"smiles": "CN(C)CCn1c(N)c(-c2nc3ccccc3s2)c2nc(C#N)c(C#N)nc21", "inhibition": 1.76},
      {"smiles": "CCOc1cc[nH]c(=O)n1", "inhibition": 2.36},
      {"smiles": "COc1ccc2[nH]cc(C3CCN(CCCCNC(=O)c4ccc(NC(=O)c5ccc(Cl)cc5)cc4)CC3)c2c1", "inhibition": 4.04},
      {"smiles": "O=C(NCc1cccs1)[C@H](Cc1ccccc1)Nc1ccnc(NCC2CCCCC2)n1", "inhibition": 10.5},
      {"smiles": "CCCOc1cc2c(cc1OCCC)C(C=Cc1ccc(Cl)cc1Cl)=NC(C)C2", "note": "(stereo not given)", "inhibition": 96.7},
      {"smiles": "CC(C)=C(C(=O)OCc1ccccc1)N1C(=O)[C@@H](NC(c2ccccc2)(c2ccccc2)c2ccccc2)[C@H]1[S+]([O-])CC(=O)OC(C)(C)C", "note": "(stereo not given in full)", "inhibition": -0.01},
      {"smiles": "O=C(Nc1cccc(CN2CCCN(Cc3cccc(Cl)c3)CC2)c1)c1ccc(-c2ccccc2)cc1", "inhibition": 4.23},
      {"smiles": "CCNc1cc(C(=O)N[C@@H](Cc2ccccc2)[C@H](O)CNC(C)C)cc(N2CC(c3ccccc3)CCS2(=O)=O)c1", "note": "(stereo not given in full)", "inhibition": 2.11},
      {"smiles": "CN(C)CCCOc1ccc(-c2csc(NC(=N)NCc3ccccc3)n2)cc1", "inhibition": 6.08},
      {"smiles": "Cn1nc(-c2ccc(NC(=O)Nc3cc(C(F)(F)F)cc(C(F)(F)F)c3)c(F)c2)c2cnc(NCCN3CCOCC3)nc21", "inhibition": 2.48}
    ]}
  ]
}
